# According to PubChem BioAssay:
# Where “and” joins values, the source holds several entries; their conditions need not be identical. Equal values may be shown once. Calls of active or inactive are those of the source. Unless noted, no rule for the calls is given here.
# How the values were obtained:
# [1] = Wnt pathway potentiators raising nuclear beta-catenin – imaging, WNT3A-conditioned medium, mouse C2C12, NPC library, primary screen (AID 1117326; in the data active = nuclear beta-catenin stimulation mostly above about 4.2%, no sharp cut-off; inactive = mostly below about 10%); conditions: stronger effect = higher value
# [2] = stimulators of insulin release from INS-1E, primary screen, cell-based, 5 mM glucose, NPC library (AID 1117329;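 active = compound raises insulin release from rat beta cells at 5 mM glucose, no numeric limit stated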); conditions: rat INS-1E insulin secretion, at 10 µM, stronger effect = higher value
# [3] = GLP1 release stimulators, primary, NCI-H716, NPC library (AID 1117341;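 active = compound raises GLP1 secretion from the human gut endocrine cells, with no numeric limit stated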); conditions: NCI-H716 cells, at 10 µM, stronger effect = higher value
# [4] = growth inhibition of GSK3B-pretreated HCT116 cells – cell-based, CellTiter-Glo, 0.2 to 20 µM (AID 1117336;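 active = compounds lowering colon cancer cell viability after pretreatment blocking the GSK3B kinase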); conditions: HCT116 viability after GSK3B inhibitor, at 20 µM, stronger effect = higher value
# [5] = inhibition of endothelial tube formation, primary screen, imaging, VEGF stimulated, CD31 staining, tube area, NPC library (AID 1117340;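 active = compound that reduces growth-factor-driven endothelial tube area in a mixed cell culture, no cutoff stated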); conditions: VEGF-stimulated ADSC/ECFC co-culture, at 10 µM, stronger effect = higher value
# [6] = HCT116 colon cancer cell growth inhibition, primary screen, CellTiter-Glo luminescence, NPC library (AID 1117342;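 active = compounds that lower survival of HCT116 colon cancer cells in the luminescence readout, no numeric limit stated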); conditions: at 20 µM (top of the series)
# [7] = reduced SW480 viability measured with CellTiter-Glo, NPC library, primary (AID 1117343;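 active = compounds that lower viability of the colon cancer cells in the luminescence readout, with no numeric limit stated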); conditions: CellTiter-Glo luminescence; at 20 µM (top of the series)
# [8] = NPC library primary testing for decreased DLD-1 cell viability via CellTiter-Glo (AID 1117346;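 active = compounds that lower survival of DLD-1 colon cancer cells in the luminescence readout, no cutoff given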); conditions: DLD-1 viability, CellTiter-Glo luminescence; at 20 µM (top of the series)
# [9] = viability loss with induced miR-34 in A549 – imaging, A549 dox-inducible miR-34, nuclei and caspase counts, primary screen (AID 1347080;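 active = compounds whose cell count with miR-34 switched on is under 0.7 times the count with it off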); conditions: A549 miR-34 inducible, Hoechst nuclei count, 48 h
# [10] = biological target: NAD(+) hydrolase SARM1 (Homo sapiens) (UniProt Q6SZW1); assay: blocking NAD cleavage by SARM1 SAM-TIR – cell lysate, NAD-Glo luminescence (AID 1508614;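 active = compound whose remaining NAD level is above about 45 nM, limit read from the data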;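 also: higher remaining NAD means stronger inhibition of SARM1 NADase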); conditions: SAM-TIR HEK293T lysate NADase, at 1 µM, stronger effect = higher value
# [11] = compounds altering viability of human ES cells (AID 493140); conditions: human embryonic stem cell survival screen; stronger effect = higher value;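 also: cells exposed to compounds for four days before counting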
# [12] = P. berghei load reduction in hepatocytes – cell-based, HepG2, luciferase luminescence, HepG2 viability, primary screen (AID 624349; in the data active = parasite load remaining mostly below about 12%, no sharp cut-off; inactive = mostly above about 10%;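 also: 100% = mean of DMSO negative control wells on the same plate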); conditions: P. berghei liver stage in HepG2, luciferase luminescence, concentration not given here; parasite load remaining: stronger effect = lower value; viability: measured here: HepG2 viability without parasites
# [13] = MELAS cybrid and Rieske KO viability enhancers – cell-based, MELAS cybrids, Rieske KO mouse fibroblasts, CellTiter-Glo, primary screen (AID 1508586;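 active = mean z-score across replicates of 1.96 or higher in either the MELAS or the Rieske mutant cell line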;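 also: z relative to plate mean and SD of compound and empty wells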); conditions: low glucose
# [14] = compounds altering circadian rhythm period length – cell-based, LOPAC library, luminescence reporter (AID 2774); conditions: circadian reporter cells, at 7 µM, actives lie on both sides;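 also: values are relative to mean of DMSO wells on each plate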
# [15] = test system: Hepatitis C virus NS3 helicase; assay: blockers of NS3h binding to ssDNA – biochemical, fluorescence polarization, LOPAC1280 library, primary screen (AID 687035; in the data active = inhibition above about 37%); conditions: Purified HCV NS3 helicase, Cy5-dT15 ssDNA binding fluorescence polarization; stronger effect = higher value; concentration not given here
# [16] = compounds altering Cy5-DNA-NS3h complex signal – biochemical, LOPAC1280, artefact control for HCV NS3 helicase inhibitor project (AID 687037); conditions: Cy5-DNA-NS3h complex fluorescence interference counterscreen
# [17] = EMT-state selective cytotoxicity in co-culture – imaging, PC-3E GFP, TEM4-18 mCherry, primary screen (AID 1345086;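 active = compounds killing one labelled cell type while sparing the other, by normalised counts and ratio limits, not self-fluorescent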;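 also: cells exposed to compound for 72 h before imaging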;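 as to red/green cell ratio (normalised): normalised mesenchymal count divided by normalised epithelial count so high means epithelial killing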); conditions: PC-3E GFP / TEM4-18 mCherry co-culture, imaging cell counts, at 1 µM
# [18] = stronger effect = lower value, cell number ratio, induced over uninduced
# [19] = measured here: relative caspase fold change +Dox/-Dox
# [20] = measured here: total cells with miR-34 induction, stronger effect = lower value
# [21] = measured here: total cells without miR-34 induction
# [22] = MELAS cybrid survival, CellTiter-Glo 48 h, stronger effect = higher value
# [23] = Rieske KO mouse fibroblast survival, CellTiter-Glo 72 h
# Sequence of NAD(+) hydrolase SARM1 (Homo sapiens) (Q6SZW1 whole entry, looked up): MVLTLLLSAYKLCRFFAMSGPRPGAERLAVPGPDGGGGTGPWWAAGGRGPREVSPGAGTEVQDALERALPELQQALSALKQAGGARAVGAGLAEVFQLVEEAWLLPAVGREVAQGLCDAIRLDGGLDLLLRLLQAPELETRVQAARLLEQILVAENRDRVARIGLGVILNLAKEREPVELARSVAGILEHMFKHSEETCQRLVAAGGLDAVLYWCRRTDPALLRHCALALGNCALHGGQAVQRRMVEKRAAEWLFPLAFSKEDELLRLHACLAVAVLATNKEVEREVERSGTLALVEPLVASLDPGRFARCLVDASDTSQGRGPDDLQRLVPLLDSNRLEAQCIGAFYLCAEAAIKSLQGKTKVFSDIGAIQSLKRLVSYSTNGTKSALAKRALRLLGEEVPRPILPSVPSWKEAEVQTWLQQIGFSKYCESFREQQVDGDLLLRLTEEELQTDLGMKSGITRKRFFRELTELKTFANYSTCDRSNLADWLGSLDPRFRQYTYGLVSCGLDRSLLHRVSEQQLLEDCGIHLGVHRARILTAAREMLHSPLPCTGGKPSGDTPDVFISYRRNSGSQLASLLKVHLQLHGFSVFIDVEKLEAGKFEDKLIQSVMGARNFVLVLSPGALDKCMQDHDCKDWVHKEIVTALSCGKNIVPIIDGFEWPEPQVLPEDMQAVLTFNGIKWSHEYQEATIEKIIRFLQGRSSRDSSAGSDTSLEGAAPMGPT
compound,measurement,setting,value
ClC1=C(Cl)C2(Cl)C(CBr)CC1(Cl)C2(Cl)Cl (stereo not drawn),nuclear beta-catenin stimulation,[1]; at 10 µM,1.7% (inactive)
same,nuclear beta-catenin stimulation,"[1]; stimulation, at 2 µM",5.3%
same,insulin secretion stimulation,[2],0.2% (inactive)
same,GLP1 secretion stimulation,[3],16.3% (inactive)
COC(=O)[C@@H](N)CCCN/C(N)=N/[N+](=O)[O-],nuclear beta-catenin stimulation,[1]; at 10 µM,-0.9% (inactive)
same,nuclear beta-catenin stimulation,"[1]; stimulation, at 2 µM",-2.6%
same,insulin secretion stimulation,[2],0.95% (inactive)
same,viability decrease,[4],23.3% (inactive)
same,tube area decrease,[5],-8.8% (inactive)
same,GLP1 secretion stimulation,[3],0.9% (inactive)
same,inhibition of viability,[6],1.7% (inactive)
same,viability decrease (inhibition),[7],-10.3% (inactive)
same,viability decrease (inhibition),[8],-0.3% (inactive)
same,fold change,[9]; [18],0.947 (inactive)
same,fold change,[9]; [19],0.639
same,cell count,[9]; [20],5570
same,cell count,[9]; [21],5890
CC(C)(C)CC(C)(C)c1ccc(O)cc1,nuclear beta-catenin stimulation,[1]; at 10 µM,-1.8% (inactive)
same,nuclear beta-catenin stimulation,"[1]; stimulation, at 2 µM",-0.9%
same,insulin secretion stimulation,[2],4% (inactive)
same,viability decrease,[4],84.6% (active)
same,tube area decrease,[5],66.9% (active)
same,GLP1 secretion stimulation,[3],28.5% (active)
same,inhibition of viability,[6],74.8% (active)
same,viability decrease (inhibition),[7],142% (active)
same,viability decrease (inhibition),[8],104% (active)
same,remaining NAD,[10],10 nM (inactive)
Clc1ccc(CCC(Cn2ccnc2)Sc2c(Cl)cccc2Cl)cc1 (stereo not drawn),survival,[11],15 (inactive)
same,parasite load remaining,[12],5.94% (inactive) and 63.9% (inactive)
same,viability,[12],103% and 82.5%
same,nuclear beta-catenin stimulation,[1]; at 10 µM,15.6% (inactive)
same,nuclear beta-catenin stimulation,"[1]; stimulation, at 2 µM",4.3%
same,insulin secretion stimulation,[2],-0.2% (inactive)
same,viability decrease,[4],101% (active)
same,tube area decrease,[5],109% (active)
same,GLP1 secretion stimulation,[3],20.8% (active)
same,inhibition of viability,[6],101% (active)
same,viability decrease (inhibition),[7],123% (active)
same,viability decrease (inhibition),[8],103% (active)
same,fold change,[9]; stronger effect = lower value,0.969 (inactive) and 0.821 (inactive) and 0.887 (inactive)
same,fold change,[9]; [19],0.807 and 1.54 and 0.572
same,cell count,[9]; [20],5090 and 6860 and 7040
same,cell count,[9]; [21],5260 and 8350 and 7940
same,z-score,[13]; [22],0.075 (inactive) and -0.442 (inactive)
same,z-score,[13]; [23],-0.608 and 0.109
CCCCCCCCCCCC[N+](C)(C)CCOc1ccccc1,nuclear beta-catenin stimulation,[1]; at 10 µM,20.4% (inactive)
same,nuclear beta-catenin stimulation,"[1]; stimulation, at 2 µM",0.6%
same,insulin secretion stimulation,[2],5.9% (inactive)
same,viability decrease,[4],110% (active)
same,tube area decrease,[5],111% (active)
same,GLP1 secretion stimulation,[3],67% (active)
same,inhibition of viability,[6],112% (active)
same,viability decrease (inhibition),[7],134% (active)
same,viability decrease (inhibition),[8],101% (active)
same,fold change,[9]; [18],0.988 (inactive)
same,fold change,[9]; [19],0.958
same,cell count,[9]; [20],6790
same,cell count,[9]; [21],6870
same,z-score,[13]; [22],-0.488 (inactive)
same,z-score,[13]; [23],-0.197
C[C@]12CCC(=O)C=C1CC[C@@H]1[C@@H]2CC[C@]2(C)C(=O)CC[C@@H]12,period change,[14],0.09 h (inactive)
same,nuclear beta-catenin stimulation,[1]; at 10 µM,-0.1% (inactive)
same,nuclear beta-catenin stimulation,"[1]; stimulation, at 2 µM",-1.6%
same,insulin secretion stimulation,[2],2.4% (inactive)
same,viability decrease,[4],64.9% (active)
same,tube area decrease,[5],-7% (inactive)
same,GLP1 secretion stimulation,[3],-2.7% (inactive)
same,inhibition of viability,[6],68.5% (active)
same,viability decrease (inhibition),[7],23.5% (inactive)
same,viability decrease (inhibition),[8],45.9% (inactive)
CC(C)(O)C(Cl)(Cl)Cl,nuclear beta-catenin stimulation,[1]; at 10 µM,-0.2% (inactive)
same,nuclear beta-catenin stimulation,"[1]; stimulation, at 2 µM",0.8%
same,insulin secretion stimulation,[2],-2.2% (inactive)
same,viability decrease,[4],-5.6% (inactive)
same,tube area decrease,[5],1.4% (inactive)
same,GLP1 secretion stimulation,[3],1.1% (inactive)
same,inhibition of viability,[6],4.4% (inactive)
same,viability decrease (inhibition),[7],14% (inactive)
same,viability decrease (inhibition),[8],6.7% (inactive)
same,fold change,[9]; stronger effect = lower value,0.973 (inactive)
same,fold change,[9]; [19],0.817
same,cell count,[9]; [20],7820
same,cell count,[9]; [21],8030
same,remaining NAD,[10],10 nM (inactive)
CN1C[C@H](CNC(=O)OCc2ccccc2)C[C@@H]2c3cccc4c3c(cn4C)C[C@H]21,period change,[14],0.135 h (inactive)
same,survival,[11],2.67 (inactive)
same,inhibition,[15],-2% (inactive)
same,fluorescence ratio (interference),[16],1 (inactive)
same,z-score,[13]; [22],0.443 (inactive)
same,z-score,[13]; [23],0.114
same,remaining NAD,[10],10 nM (inactive)
CN(C)C(=S)SSC(=S)N(C)C,red/green cell ratio (normalised),[17]; actives lie on both sides,1.29 (inactive)
same,normalised cell number,[17]; measured here: epithelial PC-3E GFP cell survival,0.66
same,normalised cell number,[17]; measured here: mesenchymal TEM4-18 mCherry cell survival,0.85
same,remaining NAD,[10],48 nM (active)
COc1ccc2c(c1OC)C(=O)O[C@H]2[C@@H]1c2cc3c(cc2CCN1C)OCO3,period change,[14],-0.14 h (inactive)
same,inhibition,[15],-3% (inactive)
same,fluorescence ratio (interference),[16],1 (inactive)
